KCNH2 3.1 inh – blocks the human KCNH2 3.1 channel isoform; 340,000 compounds, 0.95% hits; U2OS KCNH2 3.1, thallium flux FluxOr; active compounds read low; activity change, % (tested at about 1.8 µM); AID 720553;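 active means maximum activity change below -70%; inconclusive means maximum activity change from -70% to -50%; inactive means maximum activity change above -50%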;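 further: thallium influx rate constant from kinetic fluorescence after stimulation buffer; on the % scale 0 is the no-effect control and ±100 the full control effect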
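Thallium flux via FluxOr fluorescence (Red40 quencher, 45 min loading) in U2OS cells virally expressing the KCNH2 3.1 isoform (1.77 x 10^8 /mL virus, overnight at 37 C). Rate constants from 2-min kinetic reads post-stimulation, normalised to positive and negative controls.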
KCNH2 WT inh – inhibitors of human wildtype KCNH2 potassium channel. Q12809. U2OS, BacMam KCNH2, thallium flux FluxOr; active compounds read low. activity change, % at 1.84 µM. 340,000 compounds, 0.37% hits. AID 720551;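 active means maximum activity change below -70%; inconclusive means maximum activity change between -70% and -50%; inactive means maximum activity change above -50%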; further: on the % scale 0 is the no-effect control and ±100 the full control effect
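U2OS cells were transduced with wild-type KCNH2 virus (2.03 x 10^8 / mL) for 4 h at room temperature, then cultured overnight at 37 C. Thallium flux was read with FluxOr dye. Rate constants were normalized to DMSO controls.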
ALOX12 inh – ALOX12 (human) lipoxygenase inhibition | Potency, µM (top dose mostly 108 µM), inactives show at the top dose activity change, negative = inhibition, usual class: inhibitors | 580,000 compounds, 1.1% hits | P18054 | AID 1671190 | purified 12hLO, xylenol orange hydroperoxide absorbance; further: potency means the concentration at half of the fitted maximal effect; on the % scale 0 is the no-effect control and ±100 the full control effect
Target sequence (P18054 whole entry, looked up): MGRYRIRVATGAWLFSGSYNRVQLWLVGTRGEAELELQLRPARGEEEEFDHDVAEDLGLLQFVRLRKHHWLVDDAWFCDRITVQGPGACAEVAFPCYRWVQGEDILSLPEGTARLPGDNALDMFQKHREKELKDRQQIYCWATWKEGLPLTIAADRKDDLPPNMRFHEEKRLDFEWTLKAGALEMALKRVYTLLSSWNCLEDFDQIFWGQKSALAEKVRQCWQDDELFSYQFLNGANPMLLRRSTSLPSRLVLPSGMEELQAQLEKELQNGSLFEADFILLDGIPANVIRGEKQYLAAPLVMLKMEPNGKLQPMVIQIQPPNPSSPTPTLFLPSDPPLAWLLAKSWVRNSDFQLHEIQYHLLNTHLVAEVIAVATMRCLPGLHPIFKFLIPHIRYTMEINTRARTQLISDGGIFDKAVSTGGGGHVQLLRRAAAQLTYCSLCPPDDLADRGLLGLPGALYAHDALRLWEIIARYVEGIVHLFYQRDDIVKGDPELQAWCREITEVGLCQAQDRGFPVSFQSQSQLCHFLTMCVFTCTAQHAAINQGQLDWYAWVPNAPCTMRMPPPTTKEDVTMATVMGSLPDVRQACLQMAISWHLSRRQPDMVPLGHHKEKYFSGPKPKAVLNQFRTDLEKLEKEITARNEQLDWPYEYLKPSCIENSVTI
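Purified human 12hLO at 150 nM in 25 mM Hepes, 0.01% Triton X-100, pH 7.0, preincubated 15 min at room temperature with compound. Reaction started with 40 uM arachidonic acid, 30 min at room temperature. Hydroperoxide measured by Fe-xylenol orange, 573/405 nm absorbance ratio.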
AT treatment – potential ataxia-telangiectasia treatment; Potency, µM (highest dose often 57.5 µM), for the others: top-dose activation, most hits filed as activators; F2112 A-T fibroblasts, KAP-1 phosphorylation AlphaLISA; neocarzinostatin DNA damage 30 min before lysis; 320,000 compounds, 0.19% hits; further: potency means the concentration at half of the fitted maximal effect; % of control where 0% means no effect; nearly all actives have a fitted effect of over 45% in size
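hTERT-immortalized A-T patient fibroblasts (F2112), 500 cells/well in OPTI-MEM, 1% FBS, got compounds for 60 min, then NCS for 30 min at 37C. Lysates were then assayed for phospho-KAP-1 by AlphaLISA (anti-pKAP1 donor, anti-KAP1 acceptor beads), 6 hr at 25C.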
Starred values were filed as active, the others as inactive; ! = a repeat was not active; [ ] = remark or other dose. Hits are enriched below; roughly 1.8% of the tested compounds scored in any of these assays. Unless noted, the call rests on the fitted dose curve; in most records, active means well fitted curve in the direction sought with a large enough effect; inconclusive means small, poorly fitted or top-dose-only effect, or another doubt; inactive means no such curve, though single readings can be large; an effect the other way counts as inactive or inconclusive.

Screening COc1ccc(OC)c(/C=C(\C#N)C(=O)Nc2cccc(C(F)(F)F)c2)c1 returned ALOX12 inh -38%.
For COc1ccc(CN2CCCC23Cc2ccccc2CNC3=O)cc1 (centres undefined) the results were ALOX12 inh 1%[6.33 µM].
`CCCC(C)NC(=O)NC(C)c1cccc(Cl)c1` (centres undefined) gave ALOX12 inh -18%.
For COc1ccccc1-n1c(SCC(=O)Nc2ccc(C)cc2)nc(O)cc1=O the results were KCNH2 3.1 inh 8, KCNH2 WT inh -3, ALOX12 inh 0.32µM*! and AT treatment 7%.
`NS(=O)(=O)c1cccc(NC(=S)NC(=O)C23CC4CC(CC(C4)C2)C3)c1` gave KCNH2 3.1 inh -16, KCNH2 WT inh -6, ALOX12 inh 32µM* and AT treatment 0%.
For CC(=O)c1ccc(NC(=O)C(C)N2CCN(C/C=C/c3ccccc3)CC2)cc1 (centres undefined) the results were KCNH2 3.1 inh inconclusive, KCNH2 WT inh 23, ALOX12 inh -8% and AT treatment 2%.
CCCOc1ccc(C(=O)N(Cc2ccco2)Cc2ccco2)cc1 was read as ALOX12 inh -18%.
CC(C)Nc1nc(NC(N)=S)nc(NC(C)C)n1 was read as KCNH2 3.1 inh 7, KCNH2 WT inh -5, ALOX12 inh inconclusive and AT treatment -8%.
Cc1cc(NC(=O)c2ccc(-c3ccccc3F)o2)no1 was read as KCNH2 3.1 inh -198*, KCNH2 WT inh -15, ALOX12 inh 41% and AT treatment 3%.
For O=C(NNC(=O)c1ccccc1O)c1cccc(Br)c1 the results were KCNH2 3.1 inh -81*, KCNH2 WT inh 3, ALOX12 inh 0% and AT treatment -15%.
For CCOC(=O)c1[nH]ncc1CN1CCN2C(=O)CNC(=O)C2C1 (centres undefined) the results were ALOX12 inh 19%.
Cc1ccc2c(c1)[C@H]1[C@H](CO2)[C@H](c2ccccc2)[C@]2(C)C(=O)N(CC3CCCO3)CC(=O)N12 (some centres undefined) was read as KCNH2 3.1 inh -50, KCNH2 WT inh 7, ALOX12 inh 11% and AT treatment 0%.
Screening COc1ccc2c(c1)c1ccc3c(c1n2C)C(=O)C=CC3=O returned KCNH2 3.1 inh -2, KCNH2 WT inh -12, ALOX12 inh 0.71µM* and AT treatment -14%.
Screening CCOC(=O)N1C(=O)[C@@](c2ccc(Cl)cc2)(C(C)C)N1C(=O)OCC returned KCNH2 3.1 inh 9, KCNH2 WT inh 0, ALOX12 inh -20% and AT treatment 20µM*.
CNC(=O)Nc1ccc(C2(C(=O)N3CCN(c4ccc(Cl)cc4)CC3)CCC2)cc1 was read as ALOX12 inh -19%.
Screening CC1CCc2sc(C(=O)N/N=C3/CCCCc4ccccc43)cc2C1 (centres undefined) returned ALOX12 inh 1.3µM*.
For O=C(N/C=C/c1ccco1)OCc1ccccc1 the results were KCNH2 3.1 inh 32, KCNH2 WT inh -17, ALOX12 inh 40µM* and AT treatment -1%.
CN(C)NC(=S)NC1CC2CCC1C2 (centres undefined) was read as KCNH2 3.1 inh -16, KCNH2 WT inh 2, ALOX12 inh 18µM* and AT treatment -3%.
Screening Cc1ccc(OCCn2c(=S)[nH]c3c(N)ncnc32)cc1 returned KCNH2 3.1 inh -11, KCNH2 WT inh -11, ALOX12 inh inconclusive and AT treatment 1%.
CC(C)CN1C(=O)/C(=C/c2cccs2)NC1=S was read as KCNH2 3.1 inh 30, KCNH2 WT inh -12, ALOX12 inh inconclusive and AT treatment -6%.
`O=C(COC(=O)CC(c1ccccc1)c1ccccc1)NCc1ccccc1` gave KCNH2 3.1 inh -3, KCNH2 WT inh 3, ALOX12 inh -11% and AT treatment 3%.
O=C1OC(O)c2cccc3cccc1c23 (centres undefined) was read as KCNH2 3.1 inh -71*, KCNH2 WT inh 5 and ALOX12 inh -1%.
Screening COc1cccc(OCCn2cc(C(C)=O)c3ccccc32)c1 returned KCNH2 3.1 inh -45, KCNH2 WT inh -23, ALOX12 inh 25µM* and AT treatment 4%.
For CC(C)(C)c1ccc(C(=O)NC(=S)NCC2CCCO2)cc1 (centres undefined) the results were KCNH2 3.1 inh -19, KCNH2 WT inh -16, ALOX12 inh 7.9µM* and AT treatment 2%.
`O=C(O)c1cc(-c2c[nH]c3ccccc23)nc2cc3ccccc3cc12` gave ALOX12 inh 13µM* and AT treatment 5%.
For N#C/C(=C/c1ccc(O)c(O)c1)C(=O)NCc1ccc(Cl)cc1 the results were KCNH2 3.1 inh -12, KCNH2 WT inh -8, ALOX12 inh 25µM* and AT treatment 1%.
For C/C(=N\NC(=O)c1cc2c(s1)CCC(C)C2)c1ccncc1 (centres undefined) the results were KCNH2 3.1 inh -6, KCNH2 WT inh 4, ALOX12 inh 1.8µM* and AT treatment -1%.
For COc1ccc(NC(=O)CCn2nc(-c3ccc(Cl)cc3)c3ccccc3c2=O)cc1C(N)=O the results were ALOX12 inh 66%.
Screening Cc1ccccc1C(=O)NC1CCC(C(F)(F)F)CC1 (centres undefined) returned ALOX12 inh -7%.
For Cc1ccc2c(c1)c1ccc3c(c1n2C)C(=O)C=CC3=O the results were KCNH2 3.1 inh 3, KCNH2 WT inh 1, ALOX12 inh 1.1µM* and AT treatment -11%.
Screening CCCCc1cc(=O)oc2c(CN3CCCC3)c(O)c(Cl)cc12 returned KCNH2 3.1 inh -12, KCNH2 WT inh 10, ALOX12 inh inconclusive and AT treatment 22µM*.
Screening COc1ccc(S(=O)(=O)NNC(=O)c2cccs2)cc1 returned KCNH2 3.1 inh -104*, KCNH2 WT inh -2, ALOX12 inh inconclusive and AT treatment -4%.
For C/C(=C\C(=O)c1ccc(Br)cc1)NCc1ccc2c(c1)OCO2 the results were KCNH2 3.1 inh -8, KCNH2 WT inh 2, ALOX12 inh 20% and AT treatment 0%.
`CCCCNC(=O)c1ccc2c(c1)N(Cc1ccccc1)C(=O)CS2=O` (centres undefined) gave ALOX12 inh 4%.
Clc1cccc(-c2ccc(-c3nc4ccccn4c3NCc3ccccc3)cc2)c1 was read as KCNH2 3.1 inh 5, KCNH2 WT inh 0, ALOX12 inh -13% and AT treatment 25%.
`COc1ccccc1-n1cnnc1SCc1csc(-c2ccccc2)n1` gave KCNH2 3.1 inh 4, KCNH2 WT inh 6, ALOX12 inh 475% and AT treatment 2%.
CCN(C[C@H]1N[C@@](C)(C(=O)OC)[C@H]2C(=O)N(C)C(=O)[C@@H]12)C(=O)COc1ccccc1 was read as KCNH2 3.1 inh 3, KCNH2 WT inh -218*, ALOX12 inh inconclusive and AT treatment 2%.
CCCCCCCCN1C(=O)[C@H](CC(=O)NCc2ccc(C)o2)C[C@@]2(C(=O)OC)CC(C)(C)CC=C12 was read as ALOX12 inh 40µM*.
COc1cc(/C=N\NC(=O)c2ccc(-c3ccccc3)cc2)ccc1OCC(N)=O was read as KCNH2 WT inh -5, ALOX12 inh -2% and AT treatment 20%.
